Screening results (PubChem BioAssay)
Compounds with a hit are over-represented: about 2.4% of the library has one in this group of screens.
Pol iota inh: inhibitors of human DNA polymerase iota; Pol iota fluorescent replication assay, 10 min; Q9UNA4; 390,000 tested, 1% active; Potency, µM (titrated, usually from 115 µM), without a hit: at the highest dose activity, negative = inhibition, usual class: inhibitors
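Fluorescent replication assay read twice, at 0 min and 10 min after adding 50 nM (final) substrate. Enzyme (10 nM) and compounds were first incubated 15 min at room temperature; enzyme-free buffer wells were negative controls.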
Pol kappa inh-1: blocks human DNA polymerase kappa activity. purified Pol kappa, fluorescent DNA synthesis assay, 10 min. Potency, µM (doses to about 107 µM), for the others: at the top dose activity, negative = inhibition, usual class: inhibitors. 400,000 tested, 0.53% active; further: on the % scale 0 is the no-effect control and ±100 the full control effect
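First, compounds were pin-transferred onto 10 nM Pol kappa. After 15 min at room temperature, substrate was added to 50 nM final. Fluorescence was then measured kinetically at 0 and 10 min.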
POLB inh: DNA polymerase beta (human) inhibition | P06746 | Pol beta primer extension/strand displacement, fluorescence kinetic | Potency, µM (titrated, usually from 114 µM), for the others: at the highest dose activity change, negative = inhibition, usual class: inhibitors | 340,000 tested, 1.3% active | AID 485314; further: on the % scale 0 is the no-effect control and ±100 the full control effect
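Curves were derived by four-parameter Hill fits of normalized qHTS data. The kinetic fluorescent primer-extension read was taken at 0 and 10 min after 50 nM substrate, following a 15 min room-temperature preincubation of 10 nM enzyme with compounds.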
Pol eta inh-1: inhibitors of human DNA polymerase eta. recombinant Pol eta, fluorescent DNA replication assay. 390,000 tested, 1.2% active. Potency, µM (highest dose often 114 µM), without a hit: at the highest dose activity change, negative = inhibition, actives largely listed as inhibitors. Q9Y253; further: on the % scale 0 is the no-effect control and ±100 the full control effect
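Fluorescent replication assay: 50 nM final substrate added after a 15 min room-temperature compound preincubation with 10 nM enzyme. Signal taken at 0 min and again at 10 min.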
TDP1 inh: TDP1 (human) enzyme inhibition | Q9NUW8 | Potency, µM (titrated, usually from 130 µM), for inactives: at the highest dose activity change, negative = inhibition, hits mostly inhibitors | 350,000 tested, 0.28% active | recombinant TDP1, AlphaScreen DNA substrate cleavage; further: on the % scale 0 is the no-effect control and ±100 the full control effect; nearly all actives have a fitted effect of over 40% in size
Target sequence (Q9NUW8 whole entry, looked up): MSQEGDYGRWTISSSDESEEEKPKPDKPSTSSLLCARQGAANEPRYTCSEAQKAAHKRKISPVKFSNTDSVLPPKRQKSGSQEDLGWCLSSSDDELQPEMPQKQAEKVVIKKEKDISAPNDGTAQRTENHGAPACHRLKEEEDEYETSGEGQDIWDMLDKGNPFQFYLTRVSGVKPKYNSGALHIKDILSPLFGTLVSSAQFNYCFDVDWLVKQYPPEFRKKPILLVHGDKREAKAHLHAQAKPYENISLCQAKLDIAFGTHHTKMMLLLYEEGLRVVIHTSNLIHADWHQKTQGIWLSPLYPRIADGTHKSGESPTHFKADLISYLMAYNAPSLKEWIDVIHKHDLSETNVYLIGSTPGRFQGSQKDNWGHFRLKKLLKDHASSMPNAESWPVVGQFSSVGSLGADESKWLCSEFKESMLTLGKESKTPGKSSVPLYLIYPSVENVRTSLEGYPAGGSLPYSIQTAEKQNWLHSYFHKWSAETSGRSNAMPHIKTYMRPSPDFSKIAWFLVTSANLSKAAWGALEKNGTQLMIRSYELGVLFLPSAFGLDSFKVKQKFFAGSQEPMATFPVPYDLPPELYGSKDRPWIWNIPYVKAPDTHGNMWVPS
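Compounds were preincubated with Tdp1 (1 nM final) for 15 min at room temperature before substrate (15 nM final) started a 5 min reaction; beads (10 ug/ml final) were then added for 10 min before AlphaScreen detection.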
PGK validate: TbPGK inhibition, hit validation. shares compounds with Pol kappa inh-1. TbPGK coupled GAPDH assay, Kinase-Glo luminescence. Potency, µM (doses to about 57.5 µM), without a hit: top-dose activity change, negative = inhibition, actives largely listed as inhibitors. 500 tested, 79% active. AID 686980; further: on the % scale 0 is the no-effect control and ±100 the full control effect; nearly all actives have a fitted effect of over 65% in size
Pol iota confirm: Human Pol iota inhibitor confirmatory assay; shares compounds with Pol kappa inh-1; Pol iota primer extension, TAMRA/BHQ fluorescence; Potency, µM, usual class: inhibitors; 1,500 tested, 77% active; AID 720496
Pol kappa inh-2: Pol kappa (human) inhibition, cherry-pick confirmation; shares compounds with Pol eta inh-1; purified Pol-kappa, fluorescent strand-displacement substrate; Potency, µM, usual class: inhibitors; 920 tested, 76% active; AID 720501
Pol eta inh-2: confirmation of human DNA polymerase eta inhibitors. shares compounds with Pol eta inh-1. Pol eta primer extension, TAMRA/BHQ fluorescence, 10 min. Potency, µM, hits mostly inhibitors. 2,600 tested, 64% active. AID 720502
* = called active by the depositor; u = inconclusive; x = no result shown; [ ] = another dose, or the depositor's remark. The call rests on the fitted dose curve; in most records, active means well fitted curve in the direction sought with a large enough effect; inconclusive means small, poorly fitted or top-dose-only effect, or another doubt; inactive means no such curve, though single readings can be large; an effect the other way counts as inactive or inconclusive. Potency means the concentration at half of the fitted maximal effect.

SMILES | Pol iota inh | Pol kappa inh-1 | POLB inh | Pol eta inh-1 | TDP1 inh | Pol iota confirm | Pol eta inh-2 | others
CC(C)(C)n1ncc2c(=O)n(Cc3ccc(F)cc3)cnc21 | -17.4% | -3.8% | x | x | x | x | x
O=C(CNC(=O)C1CCCCC1)OC(C(=O)Nc1cc(C(F)(F)F)ccc1Cl)c1ccccc1 (stereo not drawn) | x | x | x | x | 0.4% | x | x
O=C(O)c1ccc(-n2cccc2/C=C2\SC(=O)N(Cc3cccc(Cl)c3)C2=O)cc1 | x | x | x | x | x | u | 30.1*
C/C=C\C=C\C(=O)N1CC2(CC(c3cccc(NC(=O)CC)c3)=NO2)C[C@H]1C(N)=O (stereo partly drawn) | u | 79.4µM* | -21.5% | 35.5µM* | -3.5% | 11.9* | 53.6*
CN(C)c1cccc2c1C(=O)c1ccccc1C2=O | 10.7% | -12.2% | 7.8% | -16.9% | 12.7% | x | x
CCc1ccccc1Nc1nn2c(=O)c3ccc(C(=O)NCc4cccs4)cc3nc2s1 | 79.4µM* | -0.1%[60.1 µM] | 8.91µM* | u | x | u | x | Pol kappa inh-2=u
COC(=O)C1=C[C@@H](C(=O)OC)C2C3=C(C(=O)[C@@]2(C)NC(=O)c2ccccc2)[C@H](c2ccccc2)[C@@H]2C(=O)N(c4ccccc4)C(=O)[C@@H]2[C@@H]3C1 (stereo partly drawn) | 19.9% | 2.1% | x | x | 5.6% | x | x
CN1/C(=C/C=C/c2n(C)c3cc([N+](=O)[O-])c([N+](=O)[O-])cc3[n+]2C)C(C)(C)c2ccccc21 | x | x | x | u | x | x | x | PGK validate=u
C=C(C)C(=O)Nc1cccc(C2=NOC3(C2)C[C@@H](C(N)=O)N(C(=O)CCCCC)C3)c1 (stereo partly drawn) | 8.91µM* | 7.94µM* | 2µM* | 1.41µM* | 39.8µM* | 18.9* | 3.01* | PGK validate=0.58µM*
CCCCC1=CC2=C(c3ccco3)C(=O)C(C)(OC(=O)c3ccc(OC)cc3)C(=O)C2=CN1CCc1c[nH]c2ccccc12 (stereo not drawn) | x | x | x | x | 6.5%[12.3 µM] | x | x
CCCCCCCN(CCCCCCC)c1ccc(/C=C/c2ccnc3ccccc23)cc1 | 27.9% | -1.8% | x | x | x | x | x
O=C1c2ccccc2C(=O)c2c1ccc(O)c2O | -18.7% | u | x | u | 8.3% | u | 75.7* | PGK validate=u
CCCCCCNC(=O)c1cc(-c2ccco2)nc2ccccc12 | u | 50.1µM* | 7.94µM* | 12.6µM* | -7.7% | 26.7* | 30.1*
COCCn1c(=NC(=O)c2sc3ccccc3c2Cl)sc2cc(S(N)(=O)=O)ccc21 | 17.1% | 0.0% | u | 3.6% | 1.8% | x | x
O=C(Nc1nc2n(n1)C(c1ccc(F)cc1)C=C(c1ccc(Cl)cc1)N2)c1ccc([N+](=O)[O-])cc1 (stereo not drawn) | 45.7% | -17.3% | 1.6% | -22.5% | 8.6% | x | x
COc1ccc(C(CC(=O)N2CCCCC2)c2c(OC)cc(OC)c3c(-c4ccccc4)cc(=O)oc23)cc1 (stereo not drawn) | 70.8µM* | 50.1µM* | 25.1µM* | 20µM* | x | 42.3* | u
O=C(/C=C/c1ccco1)NC(=S)Nc1ccc(C(=O)O)cc1 | u | 25.1µM* | 11.2µM* | 7.08µM* | x | 9.47* | 5.36*
Cn1c(SCC(=O)N/N=C/C=C\c2ccco2)nc2ccccc21 | 12.6µM* | 28.2µM* | 44.7µM* | 22.4µM* | -3.8% | u | 67.5* | Pol kappa inh-2=67*
O=C(NCc1ccccc1)c1ccc(NC(=O)C2CCCC2)cc1 | 35.9% | -0.2% | x | -17.7% | x | x | x | PGK validate=1.4%
O=C1OC(c2ccc(Br)cc2)=N/C1=C\c1ccco1 | 35.1% | -1.9% | 44.6% | -14.2% | -5.1% | x | x
Cc1ccc(C(=O)OCC(=O)NCc2ccco2)cc1 | 3.1% | -4.8% | 4.2% | u | 6.0% | x | x
CCc1n[nH]c(=S)n1/N=C/c1cc(OC)cc([N+](=O)[O-])c1O | u | -34.6% | 1.5% | 20µM* | 2.7% | 33.6* | 60.1*
N#Cc1c(NC(=O)/C=C/C(=O)O)sc2c1CCN(Cc1ccccc1)C2 | -27.2% | 6.8% | 31.6µM* | 28.2µM* | x | 47.4* | 47.8* | Pol kappa inh-2=23.8*
Cc1ccc(/C=N/N2CCCCC2)o1 | -4.8% | -9.3% | 3.9% | -8.7% | 5.0% | x | x | PGK validate=-0.4%
O=C(Cc1cccs1)OCC(=O)c1ccco1 | u | 25.1µM* | 14.1µM* | 8.91µM* | x | 75.2* | 60.1*
SMILES | Pol iota inh | Pol kappa inh-1 | POLB inh | Pol eta inh-1 | TDP1 inh | Pol iota confirm | Pol eta inh-2 | others
C=CCn1c(SCC(=O)c2ccc(O)c(O)c2)nnc1-c1cccnc1 | 7.08µM* | 28.2µM* | 1.26µM* | 3.98µM* | -8.2% | 33.6* | 26.9* | PGK validate=3.66µM*
Cc1ccc(NC(=O)CN2C(=O)S/C(=C\c3cc(Cl)c(OCC(=O)O)c(Cl)c3)C2=O)cc1 | u | -14.1% | 39.8µM* | 25.1µM* | x | 42.3* | 47.8* | PGK validate=5.8µM*
COc1cc(C)c2c(c1C=O)Oc1c(c(C)c(O)c3c1C(O)OC3=O)OC2=O (stereo not drawn) | 44.7µM* | 22.4µM* | 7.94µM* | 15.8µM* | x | 42.3* | 21.3* | PGK validate=4.61µM*
COc1ccc(/C=C2\SC(=S)N(CCCC(=O)Nc3cccc(C(=O)O)c3)C2=O)cc1OC | -4.8% | -1.6% | -19.7% | u | 4.7% | x | x
O=C1C=C(N2CCCCC2)c2ccccc2C1=O | 8.91µM* | -10.0% | x | 20µM* | x | 33.6* | 23.9*
COc1cc(C)c(NC(C)C(=O)c2c(C)[nH]c3ccccc23)cc1OC (stereo not drawn) | 40.1% | -13.0% | x | x | x | x | x
Cc1cc(Oc2ccc(Cl)cc2Cl)nc(C#N)n1 | -7.9% | -9.9% | x | x | x | x | x
CN(C)C(CNC(=O)c1cc(-c2ccco2)nc2ccccc12)c1ccccc1 (stereo not drawn) | u | 25.1µM* | x | 11.2µM* | -16.2% | 33.6* | 75.7*
CC(C)(C)C1CCc2oc3ccc(NS(=O)(=O)c4ccc(C(=O)O)cc4)cc3c2C1 (stereo not drawn) | u | u | u | u | -3.2% | x | x | Pol kappa inh-2=u
